Unmarked numbers belong to inactive results.

The test system of this experiment is XIP peptide (Xip251-270) binding. As to the kind of experiment: XIP fragment 251-270 binding compounds – biochemical, small-molecule microarray, fluorescence 635/667 nm, 0.1 µg/mL protein, primary screen (AID 1182). The conditions noted are these: fluorescent protein binding, 635 nm, higher = more signal, called active from +8 up or from −8 down.
On to `Cn1c(=O)n2n(c1=O)[C@H]1[C@H](O)[C@@H]3O[C@@H]3C(=NOCc3ccccc3)[C@H]1CC2`, for which the composite z-score is 0.899.

For `CC(C)=CCCC(C)=CCON=C1C[C@@H](O)[C@@H](O)[C@@H]2[C@@H]3C(=O)N(Cc4ccccc4)C(=O)[C@@H]3CC[C@H]12`, the composite z-score is -0.0515.

As for `Cc1ccc(S(=O)(=O)n2c3ccccc3c3nnc(C(=O)c4ccccc4)nc32)cc1`, the composite z-score is 0.912.

Regarding `CCCNC(=O)OC[C@H]1O[C@H](CCON=C(C)CCN2CCc3nc(CC)c(CC)cc3C2)C=C[C@@H]1Oc1ccc(OC)cc1`, the composite z-score is -0.339.

As to `CC(C)=CCCC(C)=CCON=C1C[C@@H](O)[C@@H](O)[C@@H]2[C@@H]3C(=O)N(C[C@@H]4CCCO4)C(=O)[C@@H]3CC[C@H]12`, the composite z-score is 0.243.

Take `CO[C@@H]1COC(=O)[C@H](CCSC)NC(=O)CC=C[C@@H](C)COC(=O)[C@H](C)NC(=O)CC=C[C@H]1C`: the composite z-score was -0.665.

For `CO[C@H]1COC(=O)[C@@H](C)COC(=O)[C@H](C)NC(=O)CC=C[C@H]1C`, the composite z-score was -0.166.

For `COc1ccc(COC(=O)NN=C2C[C@@H](O)[C@@H](O)[C@@H]3[C@@H]4C(=O)N(c5ccc(F)cc5F)C(=O)[C@@H]4CC[C@H]23)cc1`, the composite z-score is 0.051.

On to `COc1ccc(O[C@H]2C=C[C@@H](c3ccccc3)O[C@@H]2CON=CC[C@@H]2C=C[C@H](OC(C)=O)[C@@H](COC(C)=O)O2)cc1`, for which the composite z-score is 0.21.

Consider `CO[C@H]1COC(=O)[C@@H](C)COC(=O)[C@@H](OCc2ccccc2)C=C[C@@H]1C`, for which the composite z-score is 0.224.

Consider `O=C1[C@H]2[C@H]3[C@H](O)[C@H](O)CC(=NO[C@@H]4O[C@H](CO)[C@@H](O)[C@H](O)[C@H]4O)[C@H]3CC[C@H]2C(=O)N1c1cccc(Oc2ccccc2)c1`, for which the composite z-score was -0.373.

On to `C=CC[C@@H]1C=C[C@H](ON=C2[C@H]3CCn4c(=O)n(-c5ccccc5)c(=O)n4[C@H]3[C@H](O)[C@@H]3O[C@H]23)[C@@H](CO)O1`, for which the composite z-score is 0.372.

For `CO[C@H]1COC(=O)CC=C[C@H](C)COC(=O)[C@@H](C)NC(=O)CC=C[C@@H]1C`, the composite z-score was 0.0921.

As for `C#CCCCON=C1C[C@@H](O)[C@@H](O)[C@@H]2[C@@H]3C(=O)N(C(C)(C)C)C(=O)[C@@H]3CC[C@@H]12`, the composite z-score is -0.0287.

Turning to `Cc1ccc(S(=O)(=O)NC(CCc2ccccc2)CC(=O)C(C)(C)C)cc1` (stereo unspecified), the composite z-score was 0.275.

Turning to `COc1ccc(O[C@H]2C=C[C@@H](c3ccccc3)O[C@@H]2CON=C(C)CCC(=O)OC[C@H]2O[C@H](c3ccccc3)C=C[C@@H]2Oc2ccc(OC)cc2)cc1`, the composite z-score is 0.392.

In the case of `CCOC(=O)[C@H](CC(C)C)NC(=O)CCC1CC(OC(=O)NCc2ccc3c(c2)OCO3)CC2(CCCC(COC(=O)NCc3cccc(C(F)(F)F)c3)O2)O1` (stereo partly specified), the composite z-score was 0.319.

With `O=C1OCCC=C1C(O)CCc1ccccc1` (stereo unspecified), the composite z-score was 0.321.

As to `COC(=O)[C@@H]1CC[C@H](C)[C@@H](c2ccc(C)cc2)N1C(=O)c1ccc(C=NO[C@H](C)c2cn([C@H](CO)Cc3ccccc3)nn2)cc1`, the composite z-score was -0.402.

Regarding `COC(=O)CC=C[C@@H](C)[C@H](OCc1cccc(-c2ccccc2)c1)C1CCCCC1`, the composite z-score is 0.704.

Turning to `CC(C)CON=C1C[C@@H](O)[C@@H](O)[C@@H]2[C@@H]3C(=O)N(c4ccc(F)cc4F)C(=O)[C@@H]3CC[C@H]12`, the composite z-score was 0.0163.

Turning to `C#CCCCON=C1C[C@@H](O)[C@@H](O)[C@@H]2[C@@H]3C(=O)N(CC)C(=O)[C@@H]3CC[C@@H]12`, the composite z-score is 0.901.

Turning to `CCOC(=O)CCN1C(=O)[C@H]2[C@H]3[C@H](O)[C@H](O)CC(=NNC(=O)OCc4ccccc4)[C@@H]3CC[C@H]2C1=O`, the composite z-score is 0.0651.

In the case of `CCCNC(=O)OC[C@H]1O[C@H](CCON=C(C)CCN2CCCc3nc(C)c(C)cc32)C=C[C@@H]1Oc1ccc(OC)cc1`, the composite z-score is -0.0364.

In the case of `CC(C)=CCCC(C)=CCON=C1C[C@@H](O)[C@@H](O)[C@@H]2[C@@H]3C(=O)N(c4ccc(F)cc4F)C(=O)[C@@H]3CC[C@@H]12`, the composite z-score was -0.0619.

As for `Cc1ccc(S(=O)(=O)OC[C@H]2CN3[C@H](c4ccc(Br)cc4)[C@@H](C)CC[C@H]3C(=O)O2)cc1`, the composite z-score is 0.225.

Source of the values: PubChem BioAssay.
